In the library only some 2.4% were active in any assay of this set; here they are far more common.
Pol iota inh: inhibitors of human DNA polymerase iota. Q9UNA4. Pol iota fluorescent replication assay, 10 min. Potency, µM (titrated, usually from 115 µM), inactives show top-dose activity, negative = inhibition, actives largely listed as inhibitors. 390,000 tested, 1% active. AID 588590; further: potency means the concentration at half of the fitted maximal effect
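Fluorescent replication assay read twice, at 0 min and 10 min after adding 50 nM (final) substrate. Enzyme (10 nM) and compounds were first incubated 15 min at room temperature; enzyme-free buffer wells were negative controls.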
Pol beta inh-1: blocks human DNA polymerase beta activity; P06746; Pol beta primer extension/strand displacement, fluorescence kinetic; Potency, µM (series often up to 114 µM), inactives show at the highest dose activity change, negative = inhibition, most hits filed as inhibitors; 340,000 tested, 1.3% active; AID 485314; further: potency means the concentration at half of the fitted maximal effect; on the % scale 0 is the no-effect control and ±100 the full control effect
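Pol beta (10 nM) was preincubated with compound for 15 min at room temperature. The reaction was then started with 50 nM substrate and read immediately and after a further 10 min at room temperature.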
Pol kappa inh-1: inhibitors of human DNA polymerase kappa; Q9UBT6; purified Pol kappa, fluorescent DNA synthesis assay, 10 min; Potency, µM (titrated, usually from 107 µM), inactives show at the highest dose activity, negative = inhibition, usual class: inhibitors; 400,000 tested, 0.53% active; AID 588579; further: potency means the concentration at half of the fitted maximal effect; on the % scale 0 is the no-effect control and ±100 the full control effect
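First, compounds were pin-transferred onto 10 nM Pol kappa. After 15 min at room temperature, substrate was added to 50 nM final. Fluorescence was then measured kinetically at 0 and 10 min.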
Pol eta inh-1: DNA polymerase eta (human) inhibition; Q9Y253; recombinant Pol eta, fluorescent DNA replication assay; Potency, µM (top dose mostly 114 µM), without a hit: at the top dose activity change, negative = inhibition, hits mostly inhibitors; 390,000 tested, 1.2% active; further: potency means the concentration at half of the fitted maximal effect; on the % scale 0 is the no-effect control and ±100 the full control effect
Target sequence (Q9Y253 whole entry, looked up): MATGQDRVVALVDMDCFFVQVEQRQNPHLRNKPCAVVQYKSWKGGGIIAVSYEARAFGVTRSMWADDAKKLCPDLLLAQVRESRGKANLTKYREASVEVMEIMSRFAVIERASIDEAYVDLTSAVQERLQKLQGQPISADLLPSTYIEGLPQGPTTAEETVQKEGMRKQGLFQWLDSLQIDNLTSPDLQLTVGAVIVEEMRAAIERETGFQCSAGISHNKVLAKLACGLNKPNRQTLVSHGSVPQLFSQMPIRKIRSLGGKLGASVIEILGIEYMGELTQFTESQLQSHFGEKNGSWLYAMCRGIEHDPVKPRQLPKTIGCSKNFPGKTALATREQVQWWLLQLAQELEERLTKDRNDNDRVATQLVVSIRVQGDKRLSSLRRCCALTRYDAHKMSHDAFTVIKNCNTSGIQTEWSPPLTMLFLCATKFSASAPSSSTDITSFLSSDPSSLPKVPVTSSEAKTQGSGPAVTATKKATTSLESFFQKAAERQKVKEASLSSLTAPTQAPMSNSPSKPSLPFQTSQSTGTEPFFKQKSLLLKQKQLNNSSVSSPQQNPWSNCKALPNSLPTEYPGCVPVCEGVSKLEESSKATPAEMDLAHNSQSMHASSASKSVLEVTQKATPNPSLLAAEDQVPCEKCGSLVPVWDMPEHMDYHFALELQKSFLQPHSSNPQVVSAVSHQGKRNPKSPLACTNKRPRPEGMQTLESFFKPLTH
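Pol eta at 10 nM preincubated with compounds 15 min at room temperature; reaction started with fluorescent substrate (50 nM final) and read kinetically at 0 and 10 min.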
L3MBTL1 inh-1: L3MBTL1 (human) inhibition | Potency, µM (titrated, usually from 57.1 µM), inactives show top-dose activity, negative = inhibition, most hits filed as inhibitors | AlphaScreen L3MBTL1–H3K9me1 peptide binding | Q9Y468 | AID 485360 | 230,000 tested, 0.66% active; further: potency means the concentration at half of the fitted maximal effect; on the % scale 0 is the no-effect control and ±100 the full control effect; nearly all actives have a fitted effect of over 60% in size
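AlphaScreen assay: L3MBTL1 (50 nM final) was preincubated 30 min at room temperature with biotinylated H3(1-15)K9me1 peptide (75 nM final), then 30 min with library compounds; streptavidin donor and nickel chelate acceptor beads (10 ug/mL final) added, 30 min dark.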
Pol beta inh-2: Inhibitors of human DNA polymerase beta, hit validation. AID 540280. shares compounds with Pol beta inh-1. Pol beta primer extension/strand displacement, fluorescence kinetic. Potency, µM, most hits filed as inhibitors. 250 tested, 87% active; calls by dose curve; further: potency means the concentration at half of the fitted maximal effect
Klenow counter: inhibits Klenow fragment polymerase in counter-screen | shares compounds with Pol beta inh-1 | 250 tested, under 10 active | activity change, negative = inhibition, % at 57.1 µM | AID 540300 | Klenow exo- polymerase counter-screen, fluorescent DNA substrate
HIV RT counter: counter-screen for DNA polymerase beta inhibitors: HIV-1 RT inhibition. AID 540301. activity % (negative = inhibition, positive = activation), % at 57.1 µM. 250 tested, under 10 active. HIV-1 RT polymerase activity, counter-screen. shares compounds with Pol beta inh-1
L3MBTL1 inh-2: L3MBTL1 binding inhibition validated. L3MBTL1 methyl-lysine binding inhibition, biochemical qHTS. shares compounds with L3MBTL1 inh-1. Potency, µM, most hits filed as inhibitors. 500 tested, 91% active; further: potency means the concentration at half of the fitted maximal effect; nearly all actives have a fitted effect of over 70% in size
AlphaScreen ctr2: interferes with AlphaScreen signal in L3MBTL1 counterscreen; AlphaScreen counterscreen, signal inhibition; Potency, µM (highest dose often 57.1 µM), for inactives: at the highest dose activity change, negative = inhibition, usual class: inhibitors; 500 tested, under 10 active; shares compounds with L3MBTL1 inh-1; further: potency means the concentration at half of the fitted maximal effect; 0% is about no effect
PGK validate: TbPGK inhibition, hit validation; TbPGK coupled GAPDH assay, Kinase-Glo luminescence; 500 tested, 79% active; shares compounds with Pol kappa inh-1; Potency, µM (doses to about 57.5 µM), for inactives: at the highest dose activity change, negative = inhibition, usual class: inhibitors; AID 686980; further: potency means the concentration at half of the fitted maximal effect; on the % scale 0 is the no-effect control and ±100 the full control effect; nearly all actives have a fitted effect of over 65% in size
Pol iota confirm: Confirm cherry-picked inhibitors of human polymerase iota; shares compounds with Pol kappa inh-1; Pol iota primer extension, TAMRA/BHQ fluorescence; Potency, µM, hits mostly inhibitors; 1,500 tested, 77% active; AID 720496; further: potency means the concentration at half of the fitted maximal effect
Pol kappa inh-2: confirmation of human DNA polymerase kappa inhibitors | shares compounds with Pol eta inh-1 | purified Pol-kappa, fluorescent strand-displacement substrate | Potency, µM, actives largely listed as inhibitors | 920 tested, 76% active | AID 720501; further: potency means the concentration at half of the fitted maximal effect
Pol eta inh-2: confirmation of human DNA polymerase eta inhibitors. shares compounds with Pol eta inh-1. Pol eta primer extension, TAMRA/BHQ fluorescence, 10 min. Potency, µM, actives largely listed as inhibitors. 2,600 tested, 64% active. AID 720502; further: potency means the concentration at half of the fitted maximal effect
* = called active by the depositor; ? = inconclusive; . = no result shown; [ ] = remark or other dose. Unless noted, the call rests on the fitted dose curve; in most records, active means well fitted curve in the direction sought with a large enough effect; inconclusive means small, poorly fitted or top-dose-only effect, or another doubt; inactive means no such curve, though single readings can be large; an effect the other way counts as inactive or inconclusive.

SMILES	Pol iota inh	Pol beta inh-1	Pol kappa inh-1	Pol eta inh-1	L3MBTL1 inh-1	L3MBTL1 inh-2	AlphaScreen ctr2	others
O=C(Nc1cccc(C(=O)N2CCOCC2)c1)c1ncn[nH]1	-15%	4%	-9%	12%	28µM*	21*	?
O=C(O)c1ccc2[nH]c3c(c2c1)CSCC3	-18%	?	?	8.9µM*	32µM*	13*	2%
COc1ccc(NC(=O)c2cc(-c3ccco3)nc3ccccc23)cc1S(=O)(=O)N1CCOCC1	?	2µM*	40µM*	16µM*	-86%	.	.	Pol beta inh-2=10*;Klenow counter=-10;HIV RT counter=-9;Pol iota confirm=15*;Pol eta inh-2=17*
CSCCOC(=O)c1[nH]c2c(c1C)C(=O)CC(c1ccco1)C2 (configuration not stated)	?	7.9µM*	32µM*	18µM*	35µM*	19*	-5%
COc1ccc(NC(=O)c2cc(C)nc3ccccc23)cc1S(=O)(=O)N1CCOCC1	58%	.	-9%	8%	5%	.	.
O=S(=O)(Nc1cc(Sc2cccc3cccnc23)c(O)c2ccccc12)c1ccc(F)cc1	?	10%	-13%	-3%	28µM*	21*	-16%
CCOC(=O)CN1C(=O)S/C(=C\c2ccc(-c3cccc(C(=O)O)c3C)o2)C1=O	?	.	-20%	?	.	.	.
COc1ccc(/C=N/N=C2/NC(=O)C(CC(=O)O)S2)cc1OCc1ccccc1Cl (configuration not stated)	0%	-13%	2%	?	?	.	.
Cc1c(C(=O)OCCOC(C)C)[nH]c2c1C(=O)CC(c1ccco1)C2 (configuration not stated)	?	20µM*	79µM*	25µM*	25µM*	24*	-2%
O=C(O)CC/C(=C\c1cccc(NC(=O)c2ccccc2Cl)c1)c1nc2ccccc2s1	-11%	18µM*	-11%	-9%	35µM*	?	-3%
CC(C)Cn1c(N)c(C(=O)COC(=O)c2cc(-c3ccco3)nc3ccccc23)c(=O)n(C)c1=O	25µM*	14µM*	?	18µM*	8.9µM*	.	.	Pol beta inh-2=11*;Klenow counter=-7;HIV RT counter=-16;Pol eta inh-2=48*
Nc1ccc2nc(-c3ccccn3)[nH]c2c1	-5%	2%	-9%	-16%	28µM*	7.5*	?
Brc1ccc(-c2ccc(CNCc3ccccn3)o2)cc1	-4%	1%	-3%	-3%	?	.	.
Cc1ccc(-n2nc3c(c2NC(=O)c2c(-c4ccccc4Cl)noc2C)CSC3)cc1	?	1%	-7%	7%	-11%	.	.
O=C(CCCn1c(SCC(=O)c2ccc(O)c(O)c2)nc2ccccc2c1=O)NCC1CCCO1 (configuration not stated)	14µM*	7.9µM*	20µM*	20µM*	?	.	.	Pol beta inh-2=10*;Klenow counter=-25;HIV RT counter=-12;Pol eta inh-2=60*
CN(CCC#N)C(=O)COC(=O)c1c2c(nc3ccccc13)/C(=C/c1ccco1)CC2	3.2µM*	8.9µM*	20µM*	6.3µM*	10µM*	2.1*	?	Pol beta inh-2=22*;Klenow counter=-27;HIV RT counter=6;Pol iota confirm=30*;Pol eta inh-2=54*
O=S(=O)(NCCCCNS(=O)(=O)c1cccc2cccnc12)c1cccc2cccnc12	9%	.	3%	.	.	.	.
Cc1ccc2nc(/C(C#N)=C/c3ccc(-c4cccc([N+](=O)[O-])c4)o3)[nH]c2c1	10µM*	5µM*	-31%	?	-8%	.	.	Pol beta inh-2=5.6*;Klenow counter=-39;HIV RT counter=32;Pol iota confirm=?;Pol eta inh-2=76*
CC(C)(C)n1ncc2c(=O)n(Cc3ccc(SC(F)(F)F)cc3)cnc21	13%	.	10%	.	.	.	.
CCOc1ccc(CCNC(=O)CCCc2nnc3n(CC)c(=O)c4sccc4n23)cc1	6%	13%	-11%	-12%	.	.	.
N#CC(=C(/N)Sc1ccccc1N)/C(C#N)=C(\N)Sc1ccccc1N	.	.	-1%[19.4 µM]	.	.	.	.
Cc1nc(C)c(C(=O)Nc2nc3c(C)cccc3s2)o1	?	18µM*	40µM*	25µM*	20µM*	.	.	Pol beta inh-2=32*;Klenow counter=-5;HIV RT counter=5;Pol iota confirm=?;Pol eta inh-2=48*
Cc1cccc(-n2c(=O)c3c4c(sc3n3c(C)nnc23)CCCC4)c1	26%	3%	-9%[60.1 µM]	-12%	.	.	.
COc1ccc(C(=O)NCC(=O)OCC(=O)c2cccc3ccccc23)cc1	-7%	.	-10%	.	.	.	.
Cc1cccc(C)c1NC(=O)CSc1nnc(-c2ccco2)c(-c2ccco2)n1	?	3.2µM*	28µM*	3.5µM*	2.8µM*	2.7*	-29%
SMILES	Pol iota inh	Pol beta inh-1	Pol kappa inh-1	Pol eta inh-1	L3MBTL1 inh-1	L3MBTL1 inh-2	AlphaScreen ctr2	others
O=C(NN=Cc1ccc(F)cc1)c1ccccc1NS(=O)(=O)c1cccs1	-25%	.	-19%	-6%	0%	.	.
O=c1oc2ccccc2c(O)c1C=NCc1ccccn1	?	-3%	-7%	-17%	16µM*	21*	25%
O=C(Oc1ccc2c(c1)OCO2)c1cc2c(s1)CCC2	5µM*	10µM*	20µM*	4µM*	-91%	.	.	Pol beta inh-2=16*;Klenow counter=-31;HIV RT counter=30;PGK validate=?;Pol iota confirm=19*;Pol eta inh-2=67*
CCOc1ccc(NC(=O)Cn2nnc(C(=O)OC)c2C(=O)OC)cc1	-3%	-2%	-7%	-9%	.	.	.
Nc1c(C(=O)Nc2ccc(C(=O)O)cc2)sc2nc3c(cc12)CCCC3	20%	-23%	-3%	?	.	.	.
Cc1ccc(CS(=O)(=O)c2ncc(Cl)c(C(=O)Nc3nc4ccc(C)cc4s3)n2)cc1	?	27%	7%	-6%	.	.	.

Source: PubChem (National Center for Advancing Translational Sciences (NCATS))
